Source: PubChem BioAssay (NCI)
This is part of a sample that, as a whole, favours compounds with a hit. Of some 83,000 tested, about 20% had one in any assay.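 The test compound was applied at a single concentration to cells in 96-well plates for 48 hours, and percent growth was recorded.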 Values without a mark were called inactive. Active and inactive are the calls of the source. The calls were made as follows: active = growth percent below 10; inactive = the rest.

system: SR leukemia; experiment: NCI-60 one-dose screen, 48 h (100 = growth as untreated, 0 = no growth, -100 = all killed); conditions: 10 µM unless noted

In the case of `C#C[C@]1(O)CC[C@H]2[C@@H]3CC=C4c5sc(Nc6cccc(C)n6)nc5CC[C@]4(C)[C@H]3CC[C@@]21C`, the growth is reported as -25% (active).
With `O=C(N/N=C\c1ccc(Cl)cc1)c1ccc2nc(-c3ccc(Br)cc3)[nH]c2c1` the growth was -8.2% (active).
In the case of `COc1cc(NC2=C(Cl)C(=O)c3nc(C)ccc3C2=O)cc(OC)c1`, the growth is reported as -3.19% (active).
With `C#C[C@]1(O)CC[C@H]2[C@@H]3CC=C4c5sc(Nc6cc(Cl)ccn6)nc5CC[C@]4(C)[C@H]3CC[C@@]21C` the growth was 4.56% (active).
In the case of `CN1CCN(Cc2ccc(NC(=O)c3cncc(C#Cc4cnc5ccc(O[C@H]6CCOC6)nn45)c3)cc2C(F)(F)F)CC1`, the growth is reported as -22.8% (active).
In the case of `CNC(=O)c1cc(Oc2ccc3nc(NC(=O)c4ccc(CN5CCN(C)CC5)c(C(F)(F)F)c4)sc3c2)ccn1`, the growth is reported as -4.18% (active).
`C#C[C@]1(O)CC[C@H]2[C@@H]3CC=C4c5sc(Nc6ccc(OC)nc6)nc5CC[C@]4(C)[C@H]3CC[C@@]21C` was tested, and the growth was 7.7% (active).
For `O=C1[C@@H]2Cc3c([nH]c4ccccc34)[C@H](c3c(Cl)cccc3Cl)N2C(=O)CN1C1CCN(Cc2ccccc2)CC1`, the growth was 1.57% (active).
For `C#C[C@]1(O)CC[C@H]2[C@@H]3CC=C4c5sc(Nc6ccncc6)nc5CC[C@]4(C)[C@H]3CC[C@@]21C`, the growth was 4.33% (active).
For `O=C1c2c(c3c4cc(Br)ccc4[nH]c3c3ccc4ccccc4c23)C(=O)N1CCN1CCCCC1`, the growth was -21.6% (active).

Going from `Clc1ccc(-c2csc(N/N=C/c3nc4ccccc4n3C3CC3)n2)cc1` to `Cc1ccc(-c2csc(N/N=C/c3nc4ccccc4n3C3CC3)n2)cc1`, the growth falls from 96.6% to 25.1%.

First: O=C(NNc1nc2cc(F)c(F)cc2n2cccc12)c1ccncn1
Second: O=C(NNc1nc2cc(F)cc(F)c2n2cccc12)c1ncccn1
The growth of the first is higher: 14.6% for the first, 13.2% for the second.

Compared with `CCn1c2ccc(/C=N/NS(=O)(=O)CCN(C)C)cc2c2cc(/C=N/NS(=O)(=O)CCN(C)C)ccc21`, `COc1ccc(S(=O)(=O)n2cc(C=O)c3ccccc32)c(OC)c1` is lower in growth: 83.8% for the first, 16.4% for the second.

Going from `COc1ccc(-c2nnc(/N=C3/C(=O)Nc4ccc(Br)cc43)o2)cc1` to `O=C1Nc2ccc(Br)cc2/C1=N\c1nnc(-c2ccc(Cl)cc2)o1`, the growth falls from 97.8% to 10.9%.

Going from `O=C(CCCCCCN1CC(=O)N2[C@@H](c3ccc(Cl)c(F)c3)c3[nH]c4ccccc4c3C[C@H]2C1=O)NO` to `O=C(c1ccc(O)cc1)[C@@H]1[C@@H]2CCCN2[C@@]2(C(=O)N(C(=O)c3ccc(F)cc3)c3ccccc32)[C@H]1c1ccc(F)cc1`, the growth rises from 45.1% to 60.8%.

Going from `O=C1CSC(=O)N1Cc1cc2ccccc2nc1Cl` to `NS(=O)(=O)Oc1ccc2nc(Nc3ccc(F)c(F)c3)ccc2c1`, the growth falls from 98.2% to 60.5%.

First: CCCCSc1nnc(-c2ccc(-c3ccc(Cl)cc3)nc2C)o1
Second: COc1ccc(-c2nc(SCC(C)C)nc(N/N=C\c3cccc([N+](=O)[O-])c3)c2C#N)cc1
The growth of the first is higher: 95.5% for the first, 43.5% for the second.

Going from `COc1ccc(/C=N\NC(=O)c2ccc3nc(-c4ccc(Br)cc4)[nH]c3c2)cc1` to `C#CCOc1ccc(/C=N/Nc2nc(-c3cc4cc(Br)cc(Br)c4oc3=O)cs2)cc1`, the growth rises from 11.8% to 71%.

Compared with `NS(=O)(=O)c1ccc(Nc2nc(N/N=C/c3ccc([N+](=O)[O-])cc3)nc(Nc3ccccc3)n2)cc1`, `C#CCOc1ccc(/C=N/Nc2nc(-c3cc(Cl)ccc3Cl)cs2)cc1` is higher in growth: 15.6% for the first, 87.8% for the second.

First: Cc1ccc(/C=C/CC(=O)Nc2ccc(C(=O)Nc3ccc(F)cc3N)cc2)cn1
Second: COc1cc(/C=C/C(=O)c2ccc(N3CCN(C)CC3)cc2)ccc1F
The growth of the first is higher: 46.1% for the first, 28.3% for the second.

Going from `N#C/C(=C\c1ccc2ccccc2c1)C(=O)Nc1sc2c(c1C#N)CCC2` to `O=C1c2c(c3c4cccnc4[nH]c3c3ccc4ccccc4c23)C(=O)N1CCN1CCCCC1`, the growth falls from 90.9% to 15.4%.

Compared with `C/C=C/C=C1\C[C@H]2CO[C@H](O2)C1=O`, `CC1CCN(S(=O)(=O)c2ncsc2-c2ccccc2)CC1` is higher in growth: 53.1% for the first, 55.7% for the second.

First: CC(C)c1nn(-c2ccccc2)c(N2CCCCC2)c1/C=N/NC(N)=S
Second: Cc1cnc2nc(NN)[nH]n12
The growth of the first is lower: 88.8% for the first, 101% for the second.
